The structures appear in SMILES notation. Calls of active or inactive are those of the source. Unless noted, no rule for the calls is given here.

The text below walks through data of PubChem BioAssay.

Assay [1] concerns Wnt5a (protein binding on small-molecule microarray). The experiment in a line: small molecules binding Wnt5a protein – biophysical, small-molecule microarray, 635/667 nm fluorescence, primary screen (AID 1142).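 Also: fluorescence read at 667 nm with signal to noise per printed feature.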 The settings on record: 635 nm fluorescence, higher = more signal.
Assay [2] in a line: ATP-based viability of Huh7 replicon cells – cell-based, CellTiter-Glo luminescence, basal, 48 h, cytotoxicity control for HCV replication inhibitor project, primary screen (AID 1143).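 Also: Huh7 hepatoma cells carrying a hepatitis C replication reporter with no stimulus; test concentration not given here.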 Particulars: higher = more signal, called active from +8 up or from −8 down.
Assay [3] in a line: Pseudomonas biofilm growth suppression – PAO1 strain, BacTiter-Glo luminescence, LB-PBS, primary screen (AID 1144). Particulars: P. aeruginosa PAO1 biofilm, 12 h, higher = more signal.
Assay [4] can be described thus: basal CRE-LacZ reporter activity in PC12 – cell-based, unstimulated, primary screen (AID 1145). The settings on record: no forskolin, luminescence, 4.5 h, higher = more signal, called active from +8 up or from −8 down.
Assay [5] can be described thus: forskolin-driven CRE-LacZ activity in PC12 – cell-based, CRE-LacZ reporter, forskolin-stimulated, primary screen (AID 1146).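 Also: PC12 cells with 6xCRE LacZ reporter stimulated by forskolin 10 µM; beta-galactosidase reporter signal reflecting CREB driven transcription.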 The settings on record: luminescence, 4.5 h, higher = more signal, called active from +8 up or from −8 down.
The target of assay [6] is Streptavidin (Streptomyces avidinii) (UniProt P22629). The experiment in a line: compounds binding control protein streptavidin – biophysical, small-molecule microarray, 635/667 nm fluorescence, artefact control for SMM compound annotation, primary screen (AID 1147).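 Also: signal reflects streptavidin binding to arrayed compounds as a control protein.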 Particulars: higher = more signal.
Assay [7] in a line: probe aInhba binding on compound microarray – biochemical, small-molecule microarray, 635/667 nm fluorescence, primary screen (AID 1148).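 Also: score merges 667nm spot fluorescence with signal-to-noise for antibody binding to printed compounds.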 Particulars: higher = more signal.
Assay [8] deals with Torsin-1A (Homo sapiens) (UniProt O14656). Description: TOR1A wild-type binding on microarray – cell lysate, small-molecule microarray, lysate, 635/667 nm, primary screen (AID 1149). The settings on record: COS7 hTOR1A-WT lysate, 635 nm fluorescence, higher = more signal.
Assay [9] shares this target. Description: torsin A mutant lysate binding on microarrays – cell lysate, small-molecule microarray, COS7 lysate, 635/667 nm fluorescence, primary screen (AID 1150).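 Also: score pools 667 nm emission and signal to noise measuring lysate protein binding.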 Particulars: COS7 hTOR1A mutant lysate, 635 nm fluorescence, higher = more signal.
The subject of assay [10] is Sonic hedgehog protein (Shh). The experiment in a line: Sonic hedgehog microarray binding compounds – biochemical, small-molecule microarray, 635/667 nm fluorescence, primary screen (AID 1151).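 Also: Shh protein binding to compounds spotted on small-molecule microarray slides; score combines spot fluorescence intensity with signal-to-noise across triplicate slides.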 Particulars: 635 nm fluorescence, higher = more signal.

Chain of Streptavidin (Streptomyces avidinii) (P22629 whole entry, looked up): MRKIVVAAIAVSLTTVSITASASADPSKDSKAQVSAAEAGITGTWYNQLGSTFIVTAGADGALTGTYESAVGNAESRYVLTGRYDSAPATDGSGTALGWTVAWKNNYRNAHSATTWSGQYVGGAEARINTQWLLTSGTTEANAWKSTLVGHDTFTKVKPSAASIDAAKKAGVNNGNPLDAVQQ
Chain of Torsin-1A (Homo sapiens) (O14656 whole entry, looked up): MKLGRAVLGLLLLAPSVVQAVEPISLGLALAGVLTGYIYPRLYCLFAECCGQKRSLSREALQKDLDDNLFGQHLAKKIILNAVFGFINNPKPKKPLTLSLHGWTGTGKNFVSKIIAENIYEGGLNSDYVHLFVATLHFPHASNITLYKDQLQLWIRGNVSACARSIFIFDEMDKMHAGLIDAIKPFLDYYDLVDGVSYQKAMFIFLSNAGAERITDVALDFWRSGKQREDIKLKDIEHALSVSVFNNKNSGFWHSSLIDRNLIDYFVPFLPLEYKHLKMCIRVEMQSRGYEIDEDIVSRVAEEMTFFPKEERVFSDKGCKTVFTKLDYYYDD

Regarding `C=C[C@@H](OC)[C@H](OC(=O)Nc1ccc(OC)cc1)c1ccc(OC)c(O)c1`, the composite z-score in [1] is -0.451; in assay [6], -0.833; in assay [7], -0.166; with Torsin-1A (Homo sapiens) [8], -2.5; with Torsin-1A (Homo sapiens) [9], -1.12; in [10], 0.63. The z-score is -0.749 (inactive) in assay [2], -0.327 (inactive) in assay [3], 0.702 (inactive) in assay [4] and 0.177 (inactive) in assay [5].
As for `CC(C)=CCCC(C)=CC(O)C1C=CC2C(=O)N(c3ccccc3)C(=O)C2N1Nc1ccccc1F` (stereo not given), the composite z-score is 0.151 in [1]; 1.17 in [6]; 0.0047 in assay [7]; -0.216 with Torsin-1A (Homo sapiens) [8]; -0.0306 with Torsin-1A (Homo sapiens) [9]; 0.396 in assay [10]. Also, the z-score in assay [2] is -2.83 (inactive); in assay [3], -1.45 (inactive); in assay [4], -0.0228 (inactive); in assay [5], 0.358 (inactive).
On to `NC(=O)[C@H]1[C@@H]2C(=O)O[C@@H](c3ccccc3)[C@@H](c3ccccc3)N2[C@@H](c2ccc(O)cc2)[C@]12C(=O)Nc1ccccc12`, for which the composite z-score in assay [1] is -0.355; in [6] it was -1.08; in assay [7], -0.128; with Torsin-1A (Homo sapiens) [8] it was -1.54; with Torsin-1A (Homo sapiens) [9], -1.73; in assay [10], -0.96. The z-score in [2] is -0.0816 (inactive); in [3], 0.191 (inactive); in assay [4], -0.141 (inactive); in [5] it was 0.272 (inactive).
On to `CC(C)(C)OC(=O)CC[C@]12N=C(c3ccc(OCCCO)cc3)O[C@H]1c1ccccc1N(Cc1ccccc1)C2=O`, for which the composite z-score in [1] is 0.154; in assay [6], -0.12; in assay [7], 0.225; with Torsin-1A (Homo sapiens) [8] it was 0.553; with Torsin-1A (Homo sapiens) [9], 1.63; in assay [10] it was 1.12. For the same compound, the z-score in assay [2] was -3.76 (inactive); in assay [3], 1.18 (inactive); in assay [4] it was 0.951 (inactive); in [5], -0.746 (inactive).
For `O=C1C2C=CC(C(O)c3cc(C(F)(F)F)cc(C(F)(F)F)c3)N(Nc3ccccc3F)C2C(=O)N1c1ccccc1` (stereo not given), the composite z-score in assay [1] was 0.17; in assay [6], 0.714; in [7], 0.385; in the assay with Torsin-1A (Homo sapiens) [8], -0.0067; in the assay with Torsin-1A (Homo sapiens) [9] it was 0.379; in [10], -0.685. For the same compound, the z-score in [2] is -3.68 (inactive); in [3], -0.476 (inactive); in [4] it was 0.626 (inactive); in assay [5] it was -0.0442 (inactive).
As for `C=C(/C(=C/C[C@@H](OC(C)=O)c1ccc(CO)o1)c1cc(C(=O)OC)ccc1OC)C(C)C`, the composite z-score is 0.201 in [1]; -0.446 in assay [6]; 0.148 in assay [7]; 0.431 with Torsin-1A (Homo sapiens) [8]; 0.549 in the assay with Torsin-1A (Homo sapiens) [9]; 1.07 in assay [10]. For the same compound, the z-score was -0.143 (inactive) in [2], -0.0434 (inactive) in assay [3], 0.247 (inactive) in assay [4] and 2.78 (inactive) in assay [5].
With `CN1C(=O)C2C=CC(C(O)c3cc(C(F)(F)F)cc(C(F)(F)F)c3)N(Nc3ccccc3)C2C1=O` (stereo not given), the composite z-score is -0.253 in assay [1]; 0.0416 in assay [6]; -0.128 in assay [7]; -1.74 with Torsin-1A (Homo sapiens) [8]; 1.13 with Torsin-1A (Homo sapiens) [9]; -0.145 in [10]. Besides, the z-score in assay [2] is -0.73 (inactive); in assay [3] it was 0.329 (inactive); in assay [4], 0.626 (inactive); in assay [5], -0.0455 (inactive).
`Cc1ccc([C@H]2C(C(=O)O)=C[C@@H](C(C)(C)C)N2S(=O)(=O)c2ccc(C)cc2)cc1`: the composite z-score in assay [1] worked out at 0.285; in assay [6], 1.54; in assay [7], 0.271; in the assay with Torsin-1A (Homo sapiens) [8], 0.0948; in the assay with Torsin-1A (Homo sapiens) [9], 0.465; in assay [10], 0.347. For the same compound, the z-score in assay [2] is -0.117 (inactive); in assay [3], 0.62 (inactive); in [4] it was -0.312 (inactive); in assay [5], 0.134 (inactive).
As to `CC(C)CNC(=O)[C@@H]1c2ccccc2C(=O)N(C2CCCCC2)[C@H]1c1ccc(CO)cc1`, the composite z-score was -0.141 in assay [1]; -0.285 in assay [6]; -0.101 in assay [7]; 0.146 with Torsin-1A (Homo sapiens) [8]; -0.0175 with Torsin-1A (Homo sapiens) [9]; -0.242 in assay [10]. Also, the z-score in [2] is -2.94 (inactive); in assay [3], -0.466 (inactive); in assay [4], -0.179 (inactive); in assay [5], -1.55 (inactive).
As for `C=CCC(OC(C)=O)[C@@H]1[C@@H](N(Cc2ccc(-c3ccccc3)cc2)C(=O)c2ccc(C)cc2)c2cc(OCCCO)ccc2N1C(=O)Cc1ccc2ccccc2c1` (stereo not given in full), the composite z-score in assay [1] was -0.0632; in [6] it was 0.129; in [7], -0.0986; in the assay with Torsin-1A (Homo sapiens) [8], 0.0508; with Torsin-1A (Homo sapiens) [9], -0.577; in assay [10], 1. Also, the z-score in assay [2] was -0.889 (inactive); in assay [3] it was -0.0727 (inactive); in [4], 1.66 (inactive); in [5] it was -0.515 (inactive).
As for `CC(C)CNC(=O)[C@@]1(c2ccc([N+](=O)[O-])cc2)CC(=O)N(C2CCCCC2)[C@@H]1c1ccc(CO)cc1`, the composite z-score in [1] is 0.335; in [6], -0.0755; in assay [7], -0.153; with Torsin-1A (Homo sapiens) [8], 0.442; in the assay with Torsin-1A (Homo sapiens) [9], 0.0881; in assay [10] it was -0.158. In addition, the z-score in [2] is -2.21 (inactive); in [3], 0.901 (inactive); in [4], 0.585 (inactive); in [5], 0.142 (inactive).
As to `COCCOC(=O)N1C(=O)[C@@]2(c3cc(C#CCCO)ccc31)[C@H](c1ccccc1OCCO)N1[C@H](c3ccccc3)[C@H](c3ccccc3)OC(=O)[C@H]1[C@@H]2C(=O)N1CCCCCCC1`, the composite z-score in assay [1] was 0.405; in [6] it was 1.31; in assay [7], 1.45; in the assay with Torsin-1A (Homo sapiens) [8], 1.22; with Torsin-1A (Homo sapiens) [9], 0.34; in [10], 1.97. For the same compound, the z-score in assay [2] was -3.64 (inactive); in assay [3], -1.29 (inactive); in [4], -1.15 (inactive); in [5], 0.481 (inactive).
For the compound `[N-]=[N+]=NCc1ccccc1[C@@H]1OC(c2ccc(OCCCO)cc2)=N[C@]1(Cc1ccccc1N=[N+]=[N-])C(=O)NCCN1CCOCC1`, the composite z-score is 0.959 in assay [1]; 0.974 in [6]; 0.102 in assay [7]; 1.06 with Torsin-1A (Homo sapiens) [8]; 1.01 with Torsin-1A (Homo sapiens) [9]; 0.387 in assay [10]. For the same compound, the z-score in assay [2] is -3.14 (inactive); in assay [3] it was 1.07 (inactive); in [4], 0.895 (inactive); in assay [5], -1.78 (inactive).
In the case of `CN(C)C(=O)[C@]1(CCS(=O)(=O)c2ccccc2)N=C(c2ccc(OCCCO)cc2)O[C@@H]1c1ccccc1`, the composite z-score is 0.995 in [1]; 1.22 in assay [6]; 0.204 in assay [7]; 0.957 in the assay with Torsin-1A (Homo sapiens) [8]; 0.831 with Torsin-1A (Homo sapiens) [9]; -0.707 in assay [10]. The z-score in assay [2] is -2.87 (inactive); in assay [3], -1.52 (inactive); in assay [4], 1.42 (inactive); in [5], 1.1 (inactive).
